Assay: qHTS profiling of the MIPE4 collection as inhibitors of Plasmodium falciparum (HB3) proliferation (AID 743347)
Details: P. falciparum HB3 in erythrocytes, SYBR Green DNA, 72 h; at 28.5 µM (top of the series)
Text: Plasmodium falciparum is a virulent malarial parasite that kills 1-2 million people worldwide each year. Transmitted by mosquitoes, the sporozoite form of the parasite enters the blood stream to infect hepatocytes, where they become merozoites that infect red blood cells (erythrocytes). Within erythrocytes, merozoites begin a […] cycle of growth and division, after which the parasite is released to infect new red blood cells. Gametocytes, which form within erythrocytes as well, circulate in the bloodstream and are ingested by the mosquito, thereby completing the life cycle. To profile malarial isolates for differential chemical responses and to identify inhibitors of malarial growth, an assay that measures P. falciparum growth and replication within erythrocytes was employed. This assay uses a DNA binding fluorescent dye (SYBR Green) to detect parasite DNA following cell lysis. Because mature erythrocytes lack DNA, only Plasmodium-derived DNA is detected.
The SYBR Green viability assay was adapted from a method described previously (Plouffe et al., 2008). For screening 3 ul culture medium was dispensed into 1536 well black clear bottom plates (Aurora Biotechnologies) using a Multidrop Combi (Thermo Fisher Scientific Inc.), 23 nL compounds in DMSO were added by a pin tool (Kalypsys), and 5 ul of erythrocytes infected with P. falciparum (0.3% parasitemia, 2.5% hematocrit final concentration) were added. The plates were incubated at 37 C in a humidified incubator in 5% CO2 for 72 h, and 2 ul lysis buffer (20 mM Tris HCl, 10 mM EDTA, 0.16% saponin, 1.6% triton X, 10X SYBR Green I supplied as 10,000X […] by Invitrogen) was added to each well. The plates were mixed for 25 sec with gentle shaking and incubated overnight at room temperature in the dark. The following morning, fluorescence intensity at 485(14) nm excitation and 535(25) nm emission wavelengths was measured on an EnVision (Perkin Elmer) plate reader. Plate reads were normalized relative to the control inhibitor (0.29 uM artemisinin) and vehicle (DMSO) wells present on each plate and then corrected by an algorithm using vehicle-only control plates at the beginning and end of the compound plate stack.

Going from `COc1cc2cc(c1Cl)N(C)C(=O)C[C@H](OC(=O)C(C)C)[C@]1(C)O[C@H]1[C@H](C)[C@@H]1C[C@@](O)(NC(=O)O1)[C@H](OC)C=CC=C(C)C2` to `COC1=CC(C)=C[C@@H](C)[C@@H](O)[C@@H](C)CC(C)=CC=C[C@H](OC)[C@H]([C@@H](C)[C@@H](O)[C@H](C)[C@@]2(O)C[C@@H](O)[C@H](C)[C@@H](C(C)C)O2)OC1=O`, the growth, % of control falls from 9.61% to 8.98%.

First: Cc1[nH]nc2ccc(-c3cncc(OC[C@@H](N)Cc4c[nH]c5ccccc45)c3)cc12
Second: O=C(Nc1ccncc1)C(=O)c1cn(Cc2ccc(Cl)cc2)c2ccccc12
The growth, % of control of the first is lower: 8.77% for the first, 78.4% for the second.

Compared with `CC(C)N[C@@H]1CCn2c(=O)[nH]c3cccc(c32)[C@@H]1O`, `CN[C@@H]1Cc2cccc3[nH]c(=O)n(c23)C1` is lower in growth, % of control: 101% for the first, 85.5% for the second.

Going from `O=c1[nH]c2ccc(Cl)cc2c(N[C@@H]2CN3CCC2CC3)c1-c1nc2ccccc2[nH]1` to `C=C[C@@H]1CN2CCC1C[C@H]2[C@H](O)c1ccnc2ccccc12` (stereo not given in full), the growth, % of control rises from 2.7% to 21.5%.

Compared with `COCC1(CO)C(=O)C2CCN1CC2` (stereo not given), `O=C1C=CC[C@@H]2[C@H]3CCCN4CCC[C@@H](CN12)[C@@H]34` is higher in growth, % of control: 87.2% for the first, 97.5% for the second.

Going from `CN(C)[C@@H]1C(=O)C(C(N)=O)=C(O)[C@@]2(O)C(=O)C3=C(O)c4c(O)cccc4[C@@](C)(O)[C@H]3[C@H](O)[C@@H]12` to `COC[C@H]1OC(=O)c2coc3c2[C@@]1(C)C1=C(C3=O)[C@@H]2CC[C@H](O)[C@@]2(C)C[C@@H]1OC(C)=O`, the growth, % of control rises from 19.3% to 48.8%.

First: C[C@]12Cc3cn[nH]c3C[C@@H]1CC[C@@H]1[C@H]2CC[C@@]2(C)[C@H]1CC[C@]2(C)O
Second: C[C@]12COC(=O)C[C@@H]1CC[C@@H]1[C@H]2CC[C@@]2(C)[C@H]1CC[C@]2(C)O
The growth, % of control of the first is lower: 47.2% for the first, 93.7% for the second.

Compared with `CC(C)(O)C(=O)Nc1ccc([N+](=O)[O-])c(C(F)(F)F)c1`, `Cc1c(C(=O)Nc2cccc(C(F)(F)F)c2)cc(-c2ccccc2)n1CCCN1CCOCC1` is lower in growth, % of control: 79% for the first, 10.9% for the second.

First: CCN1C[C@]2(OC(=O)c3ccccc3NC(C)=O)CC[C@H](OC)[C@@]34[C@H]5CC6[C@@H](OC)C[C@](O)(C(C[C@@H]23)[C@@H]14)[C@@]5(O)[C@@H]6OC
Second: CC=C(C)C(=O)N[C@@H](c1ccccc1)[C@@H](O)C(=O)O[C@H]1C[C@@]2(O)[C@@H](OC(=O)c3ccccc3)[C@@H]3[C@]4(OC(C)=O)CO[C@@H]4C[C@H](O)[C@@]3(C)C(=O)[C@H](OC(C)=O)C(=C1C)C2(C)C
The growth, % of control of the first is higher: 85.8% for the first, 6.33% for the second.

Compared with `CC(C)(C)[C@]1(O)C[C@@H]2OC(=O)C[C@@]23C(=O)O[C@@H]2OC(=O)[C@H](O)C213` (stereo not given in full), `CC=C(C)C(=O)O[C@H]1C(C)=C2[C@@H]3OC(=O)[C@@](C)(O)[C@@]3(O)[C@@H](OC(=O)CCC)C[C@](C)(OC(C)=O)[C@@H]2[C@@H]1OC(=O)CCCCCCC` is lower in growth, % of control: 75.6% for the first, 8.71% for the second.

Compared with `CN1CCN(c2ccc([N+](=O)[O-])c3no[n+]([O-])c23)CC1`, `Cc1nc(-c2ccc(-c3ccc(C(=O)N4CCc5cc6c(cc54)C4(CCN(C)CC4)CO6)cc3)c(C)c2)no1` is lower in growth, % of control: 99.7% for the first, 43.5% for the second.

Going from `CCNC(=O)C[C@@H]1N=C(c2ccc(Cl)cc2)c2cc(OC)ccc2-n2c(C)nnc21` to `COc1ccc(C(=O)c2c(C)n(CCN3CCOCC3)c3cc(I)ccc23)cc1`, the growth, % of control falls from 94.6% to 33.7%.

Going from `C[C@]12CC[C@H](O)CC1=CC[C@H]1[C@H]3CCC(=O)[C@@]3(C)CC[C@@H]12` to `CCC(=O)OC1CCC2C3CCC4=CC(=O)CC[C@@]4(C)C3CC[C@]12C` (stereo not given in full), the growth, % of control falls from 98.3% to 94.7%.

Going from `CSCC[C@@H](NC(=O)[C@@H](Cc1ccccc1)NC(=O)CNC(=O)CNC(=O)[C@@H](N)Cc1ccc(O)cc1)C(=O)O` to `O=C(O)CNC(=O)c1c(O)c2ccccc2n(Cc2ccccc2)c1=O`, the growth, % of control rises from 99.5% to 105%.

Going from `c1ccc2c(CN3CCNCC3)cccc2c1` to `O=S(=O)(CC1CS1)c1ccc(Oc2ccccc2)cc1` (stereo not given), the growth, % of control falls from 109% to 106%.

Compared with `CO[C@H]1CCC(O[C@H]2C[C@H]([C@]3(C)CC[C@]4(C[C@H](O)[C@@H](C)[C@@H]([C@@H](C)C=C(C)C(=O)[C@H](C)C[C@H](C)C(=O)O)O4)O3)O[C@]3(O[C@@H]([C@H]4O[C@@](O)(CO)[C@H](C)C[C@H]4C)C[C@H]3C)[C@H]2C)O[C@H]1C` (stereo not given in full), `Oc1ccc2c3c1O[C@H]1c4[nH]c5c(c4C[C@@]4(O)[C@@H](C2)N(CC2CC2)CC[C@]314)C[C@@]1(O)[C@H]2Cc3ccc(O)c4c3[C@@]1(CCN2CC1CC1)[C@H]5O4` is lower in growth, % of control: 8.74% for the first, 4.03% for the second.

First: CC[C@H](CO)Nc1nc(NCc2ccccc2)c2ncn(C(C)C)c2n1
Second: CCN1CCN(C(=O)Cc2ccc(Nc3ncc(F)c(Nc4ccc(C(=O)Nc5ccccc5Cl)cc4)n3)cc2)CC1
The growth, % of control of the first is higher: 47.3% for the first, 7.73% for the second.

Compared with `CN1[C@H]2CC(O)C[C@H]1[C@H]1O[C@H]12` (stereo not given in full), `CC(=O)OCC1=C(C(=O)O)N2C(=O)[C@@H](N)[C@@H]2SC1` is higher in growth, % of control: 7.31% for the first, 97.3% for the second.

Going from `O=S(=O)(F)Cc1ccccc1` to `COc1ccc2c(c1)CC[C@H]1[C@@H]2CC[C@]2(C)[C@@H](NCCCCCCN3C(=O)C=CC3=O)CC[C@H]12`, the growth, % of control falls from 94% to 77.6%.

Going from `c1cc2c(cc1[C@H]1OC[C@H]3[C@H]1CO[C@H]3c1ccc3c(c1)OCO3)OCO2` to `CC1(N2CCC(n3c([C@@H]4CCCNC4)nc4ccccc43)CC2)CCCCCCC1`, the growth, % of control falls from 107% to 6.13%.
